These results are taken from PubChem BioAssay (NCI).

The structures appear in SMILES notation. The panel holds about 83,000 compounds, 20% with a hit somewhere; the sample as a whole holds those more often.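 Percent growth is the endpoint: 0 to 100 indicates growth inhibition (40 means 60% inhibition), 0 means no net growth, and negative values indicate cell death.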 Values without a mark were called inactive. Calls of active or inactive are those of the source. Rule for the calls: active = growth percent below 10; inactive = the rest.

This assay relates to DU-145 prostate. The experiment in a line: NCI-60 one-dose screen, 48 h (100 = growth as untreated, 0 = no growth, -100 = all killed). Particulars: 10 µM unless noted.
As for `CCCSc1nc(Nc2ccc(S(N)(=O)=O)cc2)c(C#N)c(-c2ccc(Cl)cc2)n1`, the growth was 58.7%.
Then `CCCCSc1nc(Nc2ccc(S(N)(=O)=O)cc2)c(C#N)c(-c2ccc(Cl)cc2)n1`, with 53%.
On to `Cn1cc(-c2cc3nc(-c4cn(C)c5ncccc45)cc(N)n3n2)c2ccccc21`, for which the growth was 40.9%.
For `Cc1ccc(C2=NN(c3nc(-c4cc5ccccc5oc4=O)cs3)C(c3ccc(C)cc3)C2)cc1` (centres undefined), the growth was 113%.
For `Cc1ccc2c(c1)nc(-c1ccccc1)n2CC(=O)N=Nc1c(O)[nH]c2ccc(Br)cc12`, the growth is -10.8% (active).
As to `O=C(Cn1nc(-c2ccccc2)ccc1=O)N/N=C/c1ccc(N2CCOCC2)cc1`, the growth is 101%.
Take `O=C(NN1C(=O)/C(=C/C=C/c2ccc([N+](=O)[O-])o2)SC1=S)c1ccc(Cl)cc1`: the growth was -100% (active).
As to `CCCCSc1nc(Nc2ccc(S(N)(=O)=O)cc2)c(C#N)c(-c2cc(OC)c(OC)c(OC)c2)n1`, the growth is 54.1%.
Consider `COc1cc2c3c(n(CCCN4CCC[C@@H]4CO)c(=O)c2cc1OC)-c1cc2c(cc1C3=O)OCO2`, for which the growth was -100% (active).
For `Cn1cc(-c2cc(N)n3nc(-c4cn(C)c5ncc(Br)cc45)cc3n2)c2cc(Br)cnc21`, the growth is 5.43% (active).
With `Cn1cc(-c2cc(N)n3nc(-c4c[nH]c5ccccc45)cc3n2)c2cccnc21`, the growth was 38.2%.
With `CN(C)c1nc(NCCNS(=O)(=O)c2ccc(C3=Nc4c(N)nc(N)nc4NC(c4ccccc4)C3)cc2)nc(Nc2ccc(F)cc2)n1` (centres undefined) the figure was 58%.
Turning to `COc1ccc(-c2ccc(SCC(=O)NCCc3ccc(S(N)(=O)=O)cc3)nn2)cc1`, the growth was 96.1%.
For `O=C(CCN1C(=O)/C(=C/c2ccc(F)cc2)SC1=S)N1CCOCC1`, the growth is 35.8%.
Regarding `Cc1cc2nc3c4ccccc4n(CC4=NCCN4)c3nc2cc1C`, the growth was 2.14% (active).
On to `Cc1ccc(C(=O)NN2C(=O)/C(=C/C=C/c3ccc([N+](=O)[O-])o3)SC2=S)cc1`, for which the growth was -100% (active).
`Cc1cc2nc3c([nH]c2cc1C)c1ccc(=O)cc1n3CCN(C)C`: the growth was 28.8%.
Consider `N/C(=N\c1nc2ccccc2s1)NC(=O)Nc1c(Cl)cccc1Cl`, for which the growth was 55.1%.
As to `Brc1ccc(-c2n(Cc3ccc4ccccc4c3)c(-c3ccccc3)c(-c3ccccc3)[n+]2Cc2ccc3ccccc3c2)cc1`, the growth was -100% (active).
With `C=C1CC[C@@H]2[C@]3(C)COC(c4cn[nH]c4-c4ccc(Br)cc4)O[C@@H]3CC[C@@]2(C)[C@@H]1C/C=C1/C(=O)OCC1O` (some centres undefined), the growth was -78.6% (active).
On to `COc1ccc(-c2nc3cc(C)ccc3n2CC(=O)N=Nc2c(O)[nH]c3ccc(Br)cc23)cc1`, for which the growth is 16.1%.
For `CC12CC[C@@H]3[C@]4(C)COC(c5cn[nH]c5-c5cccc(Br)c5)O[C@@H]4CC[C@@]3(C)[C@@H]1CC(C1=CCOC1=O)O2` (some centres undefined), the growth is 53.5%.
For the compound `COc1c(F)ccc(C(=O)Nc2ccc3nc(NC(=O)C4CCCN(S(=O)(=O)c5ccc(C#N)cc5)C4)sc3c2)c1F` (centres undefined), the growth was 95.7%.
For `COc1ccc2c(c1)c(-c1cc3nc(-c4cn(C)c5ncccc45)cc(N)n3n1)cn2C`, the growth was -27.2% (active).
With `CC(=O)c1cc(C(=O)c2ccccc2)n2c1ccc1ccccc12` the figure was 128%; with `COc1ccc2[nH]c(=O)c(CSc3nccc(-c4ccc(OC)c(OC)c4)n3)cc2c1`, 37.4%.
Then `COc1ccc(NC(=O)Cn2c3c(sc2=O)[C@H]2[C@@H](O)[C@@H](O)[C@H](O)[C@@H]2CS3)cc1`, with 109%.
With `C=C1CCC2C3(C)COC(c4cccs4)OC3CCC2(C)C1CC(Sc1ccccc1)C1=CCOC1=O` (centres undefined), the growth was 94.4%.
As to `CC1CN(c2oc(-c3ccc([N+](=O)[O-])cc3)nc2C#N)CC(C)O1` (centres undefined), the growth is 117%.
Consider `Cc1occc1C(=O)NN1C(=O)/C(=C/C=C/c2ccc([N+](=O)[O-])o2)SC1=S`, for which the growth is -57.7% (active).
With `N=C1N=C(SCc2nc3ccccc3[nH]2)NC(=O)/C1=C/c1ccc(Cl)cc1`, the growth was 110%.
For the compound `O=C(NN1C(=O)/C(=C/C=C/c2ccc([N+](=O)[O-])o2)SC1=S)c1ccccc1O`, the growth was -100% (active).
Consider `COc1ccc(-c2nc3cc(C)ccc3n2CC(=O)N=Nc2c(O)[nH]c3ccc(Cl)cc23)cc1`, for which the growth was 15%.
On to `COC1=C[C@]23CCC(=O)N2CCc2cc4c(cc2[C@@H]3[C@@H]1OC(=O)[C@H](C)O)OCO4`, for which the growth was 31.7%.
